# Data: PubChem BioAssay AID720707 (National Center for Advancing Translational Sciences (NCATS), 2013)
# The whole screen tested about 360,000 compounds, of which about 270 (0.075%) were called active. The list comes from a sample in which actives are over-represented; it also holds similar structures and randomly drawn compounds. Values without a mark were called inactive. Calls follow the shape of the dose curve; as a rule, active = well fitted activation curve with a large enough effect; inconclusive = small, poorly fitted or top-dose-only effect; inactive = no such curve, though single readings can be large or run the other way.
# Target: Rap guanine nucleotide exchange factor 3 (Homo sapiens) (UniProt O95398)
# Sequence (O95398 whole entry, looked up): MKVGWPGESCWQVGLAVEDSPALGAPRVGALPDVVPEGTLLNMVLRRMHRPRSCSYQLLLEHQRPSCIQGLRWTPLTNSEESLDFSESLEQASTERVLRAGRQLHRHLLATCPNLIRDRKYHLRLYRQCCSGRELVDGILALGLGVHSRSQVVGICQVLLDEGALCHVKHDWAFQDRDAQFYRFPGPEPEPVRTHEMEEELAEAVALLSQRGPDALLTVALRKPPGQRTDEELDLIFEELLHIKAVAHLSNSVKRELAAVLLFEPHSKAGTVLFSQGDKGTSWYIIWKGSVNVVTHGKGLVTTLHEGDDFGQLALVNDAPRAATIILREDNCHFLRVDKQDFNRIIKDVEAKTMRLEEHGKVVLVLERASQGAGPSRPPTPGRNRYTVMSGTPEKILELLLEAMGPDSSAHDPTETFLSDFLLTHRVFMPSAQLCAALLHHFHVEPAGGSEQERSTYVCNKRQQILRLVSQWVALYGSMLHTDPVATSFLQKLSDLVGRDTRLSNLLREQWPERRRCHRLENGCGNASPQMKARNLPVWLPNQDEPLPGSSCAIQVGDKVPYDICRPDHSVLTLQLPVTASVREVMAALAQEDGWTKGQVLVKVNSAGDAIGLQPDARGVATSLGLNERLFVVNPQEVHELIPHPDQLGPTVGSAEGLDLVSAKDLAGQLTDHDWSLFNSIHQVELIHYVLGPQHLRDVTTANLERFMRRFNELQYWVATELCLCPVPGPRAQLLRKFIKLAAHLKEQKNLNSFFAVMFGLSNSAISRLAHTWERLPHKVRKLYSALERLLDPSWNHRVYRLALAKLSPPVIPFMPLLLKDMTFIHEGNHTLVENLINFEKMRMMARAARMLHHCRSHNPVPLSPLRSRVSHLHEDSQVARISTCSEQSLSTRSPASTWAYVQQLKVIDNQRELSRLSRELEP
# Assay: qHTS for Agonist of cAMP-regulated guanine nucleotide exchange factor 3 (EPAC1): primary screen; also: nearly all actives have a fitted effect of over 60% in size
# Conditions: biochemical assay; series mostly up to 154 µM; activation: at the top concentration
# Excerpt: In multi-cellular eukaryotic organisms, the effects of cAMP are transduced by two ubiquitously-expressed intracellular cAMP receptors, the classic protein kinase A/cAMP-dependent protein kinase (PKA/cAPK) and the more recently discovered exchange protein directly activated by cAMP/cAMP-regulated guanine nucleotide exchange factor (EPAC/cAMP-GEF). Both PKA and EPAC are ubiquitously expressed in all tissues, and an increase in intracellular cAMP levels will lead to the activation of both PKA and EPAC. Therefore, careful dissections of the individual role and relative contribution of EPAC and PKA within the overall cAMP signaling in various model systems are critical for further elucidating the mechanism of cAMP signaling. To date no EPAC-specific antagonists and agonist, as well as isoform-specific agonists have been reported, and developing EPAC-specific pharmacological probes to determine the physiological functions that EPAC play in the overall cAMP-mediated signaling remains a major challenge within the research field. Furthermore, identified regulators of EPAC may lead to new mechanism-based therapeutic strategies specifically targeting the EPAC / cAMP-signaling components as EPAC has been implicated to play important roles in major human pathological conditions such as diabetes, heart disease, and cancer.
# This qHTS will be used to screen the Molecular Libraries Small Molecule Repository (MLSMR) as a concentration-titration series using the NCGC unique quantitative screening (qHTS) platform to find activators for EPAC1. In addition, this assay will also be used as a counterscreen for the EPAC2 qHTS. This fluorescent based assay is developed and validated for EPAC1 that measures exchange using EPAC effector Rap1 complex with BODIPY-GDP, a GDP analog with a tethered fluorophores. Activators are identified by monitoring the change in fluorescence signal as the exchanged free BODIPY-GDP has a reduced fluorescence compared to Rap1-bound BODIPY-GDP. Increase in signal (activation) is the desired outcome for the EPAC1 agonist while no activity in this assay is desired for the EPAC2 agonist counterscreen.
# [1] de Rooij, J., Zwartkruis, F. J., Verheijen, M. H., Cool, R. H., Nijman, S. M., Wittinghofer, A., and Bos, J.L. (1998) Nature 396, 474-477
# NIH Chemical Genomics Center [NCGC]
# NIH Molecular Libraries Probe Centers Network [MLPCN]
# Assay Submitter (PI): Xiaodong Cheng, The University of Texas Medical Branch
# Briefly, three uL of reagents (100 nM EPAC1, 250 nM RAP1B-BODIPY-GDP, 50 uM GDP) were dispensed into a 1536-well Greiner black solid-bottom medium binding assay plate. Controls and test compounds (23 nL) were transferred to the plate via a Kalypsys pin tool equipped with a 1536-pin array. The plates were centrifuged at 1,000 rpm for 15 seconds followed by 5 minute incubation at room temperature. The assay plates were read at 5 minute intervals for 30 minutes in the ViewLux plate reader using 480nm excitation and 540nm emission filters. The results were normalized to the agonist positive control of 6.5 mM cAMP.
# Potency is read from the fitted curve at half-maximal effect.
Structure (SMILES),activation [%],Potency
Cc1cc(C)cc(NC(=O)C(c2ccccc2)N2CCN(CC(=O)N3CCCC3)CC2)c1 (centres undefined),4.7,–
COc1ccc(NC(=O)C2CCC(CNS(=O)(=O)c3csc(C(N)=O)c3)CC2)cc1OC (centres undefined),-7.96,–
Cc1cccc(OCC(O)Cn2c(N3CCCCC3)nc3c2c(=O)[nH]c(=O)n3C)c1 (centres undefined),-3.51,–
Cc1ccc2c(CSc3nncs3)cc(=O)oc2c1,-3.69,–
CCOc1cc(/C=C2/N=C(c3ccc(C(C)(C)C)cc3)OC2=O)cc(Cl)c1OS(C)(=O)=O,4.21,–
CC(C)(C)n1nnnc1C(c1ccccc1F)N1CCN(C(=O)c2ccco2)CC1 (centres undefined),1.91,–
CC(=O)c1c(C)[nH]c(C(=O)OCC(=O)Nc2sc3c(c2C#N)CCCC3)c1C,9.31,–
CN(CC(O)COc1ccc(S(=O)(=O)N2CCOCC2)cc1Cl)C1CCCCC1 (centres undefined),7.39,–
Cc1ccc(C(C)C)c(OCc2nnc(SCC(=O)Nc3nccs3)n2C)c1,-4.53,–
Cc1n[nH]c(=O)c2c1nnn2Cc1ccc(F)cc1,9.7,–
COc1ccc(C)cc1NC(=O)CN1c2cccc3cccc(c23)S1(=O)=O,-4.18,–
CC(C)COC(=O)c1ccc(NC(=O)C2C3C=CC(C3)C2C(=O)O)cc1 (centres undefined),14.5,–
O=S1(=O)N=C(N(CCO)/N=C/c2ccccc2F)c2ccccc21,1.16,–
O=c1ccc2c(-c3ccccc3S(=O)(=O)O)c3ccc(O)c(O)c3oc-2c1O,-10.7,–
Cc1cccc(CCNS(=O)(=O)c2ccc(S(=O)(=O)NC3CCCC3)cc2)c1,0.785,–
COc1cncc(-c2cnc3sc(NCCc4ccccn4)nn23)c1,2.99,–
CC(=O)N1c2ccc(S(=O)(=O)N3CCCC(C(=O)NCc4ccc(Cl)cc4)C3)cc2CC1C (centres undefined),2.25,–
O=C(Nc1ccccc1Cl)NC1(C(=O)N2CCOCC2)CCCCC1,12.8,–
O=C1CCC(=O)N1CCOP1(=O)COc2ccccc2OC1,6.29,–
Cn1c(NC(=O)c2ccco2)c(-c2ccccc2Cl)c(=O)c2ccccc21,-0.86,–
CCCCCn1c(SCCC(C)C)nc2c1c(=O)[nH]c(=O)n2C,-27.6,–
C/C=C/c1ccc(OCC(=O)NNC(=O)CN(C)S(=O)(=O)c2ccc(C)cc2)c(OC)c1,-1.47,–
COc1ccc(C2NCCCC2c2ccccc2)cc1 (centres undefined),-6.92,–
CCc1c(O)nc(SCC(=O)N2CCCCC2)n(-c2ccccc2C)c1=O,7.38,–
Cc1ccc(S(=O)(=O)N(C)C)cc1NC(=O)C1Cc2ccccc2CN1C(=O)c1ccco1 (centres undefined),-3.3,–
Cc1ccccc1Cn1c2ccccc2c2cnn(CC(=O)NCc3ccco3)c(=O)c21,-17.4,–
O=C(c1ccccc1)N1CCC(CC2CC(c3ccc(Cl)cc3)=NO2)(C(=O)NCC2CCCCC2)CC1 (centres undefined),5.56,–

Structure (SMILES),activation [%],Potency
O=C(NCCC1CCCCN1S(=O)(=O)c1ccc(Cl)cc1)C(=O)NCc1ccco1 (centres undefined),–,50.1 µM (active)
Cc1ccc(CN2CCN(c3ccccc3Cl)CC2)o1,3.65,–
CCN(CC)S(=O)(=O)c1cc([N+](=O)[O-])ccc1NNC(=O)Nc1ccccc1,17,–
CCOC(=O)c1c(NC(=O)CNC2CCCc3ccccc32)sc(C(N)=O)c1C (centres undefined),3.57,–
COc1ccc(C(=O)COC(=O)Cn2cnc3c2c(=O)n(C)c(=O)n3C)c(OC)c1,10.1,–
COC(=O)c1c(C)cc(O)c(C)c1O,-12.7,–
C(#CCN1CCOCC1)CCCN1CCOCC1,-5.58,–
CCCCC(=O)N(c1ccc(OC)cc1)C1C=CS(=O)(=O)C1 (centres undefined),4.76,–
COCCN1C(=O)c2oc3c(C)cc(C)cc3c(=O)c2C1c1cccc(O)c1 (centres undefined),20.3,–
Cc1ccc(NS(=O)(=O)c2cn(C)c(=O)n(C)c2=O)c(C)c1,-4.61,–
O=C(NC(C(=O)NCCN1CCOCC1)C12CC3CC(CC(C3)C1)C2)C1CCCCC1 (centres undefined),-4.95,–
O=C1CC2(CC(c3ccc(Cl)cc3)=NO2)C(=O)N1c1ccccc1 (centres undefined),1.17,–
Cc1cc(NS(=O)(=O)c2ccc(NC(=O)C(C)Oc3cccc(C)c3C)cc2)nc(C)n1 (centres undefined),2.53,–
CCOc1ccc(S(=O)(=O)N/N=C(\C)c2ccc(Cl)c(Cl)c2Cl)cc1,-2.38,–
COc1ccccc1N1CCN(S(=O)(=O)CCNC(=O)c2ccc(OC(C)C)cc2)CC1,9.05,–
NC(=O)C1=C[C@H](c2csc3ccccc23)C[C@H](OCc2ccc(CO)cc2)O1,3.72,–
Cc1ccccc1N1C(=O)C2ON(c3ccccc3)C(c3ccncc3)C2C1=O (centres undefined),14.8,–
COc1ccc(N2CCN(C(=O)CN3C(=O)COc4ccccc43)CC2)cc1,6.42,–
CCc1c(C)sc(NC(=O)OC)c1C(=O)N1CCOCC1,-5.41,–
CCCc1ccc(OCC(O)CN2CCN(CCO)CC2)cc1 (centres undefined),11,–
Cc1ccc(Cl)cc1NC(=O)COC(=O)CC(C)(C)C,2.13,–
CCOC(=O)C(NS(=O)(=O)c1ccc(C)cc1)(C(F)(F)F)P(=O)(OCC(C)C)OCC(C)C (centres undefined),-18.9,–
CCN(CC(=O)Nc1c(F)cccc1F)C(=O)Cc1cccs1,9.59,–
CC(C)(C)c1ccc(SCCc2ccncc2)cc1,2.65,–
Cc1noc(C)c1CSCC(=O)Nc1ccc(Br)cc1Cl,0.706,–
O=C(COc1ccc2ccccc2c1)N1CCN(C(=O)c2cccs2)CC1,-6.98,–
CCOc1ccccc1C(=O)NC1CC2CCCC(C1)N2Cc1ccccc1 (centres undefined),-8.13,–
